Data from the supplement of paper PMC7156485.
± gives the standard deviation of the averaged measurements.

How the values were obtained:
Settings in all cases: concentration: 10 µM; 24 h
HCC1569 [1] = test: cell number relative to DMSO (% of DMSO); higher = more cells (less growth inhibition / toxicity)
How it was run: (§1)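 H1.0 nuclear intensity or cell number is stated as percent of the plate control, based on the median of replicates, and HCC1569 values were smoothed for positional effects. These came from HCC1569 and TDF cells treated with compounds at 10 µM for 24 h at 37 °C in triplicate, then fixed in 3.7% formaldehyde and stained with a rabbit anti-H1.0 antibody, an AlexaFluor 647 secondary and DAPI.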

TDF [2] = test: as above
How it was run: as §1

TDF [3] = test: H1.0 immunofluorescence intensity relative to DMSO (% of DMSO); higher = stronger H1.0 induction, active = 120 or more
How it was run: as §1

HCC1569 [4] = test: H1.0 immunofluorescence intensity relative to DMSO (% of DMSO); higher = stronger H1.0 induction, active = 140 or more
How it was run: as §1
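Throughout, for H1.0 immunofluorescence intensity relative to DMSO: TDF is a line of transformed human dermal fibroblasts of mesenchymal origin.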
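Throughout, for cell number relative to DMSO: TDF denotes transformed human dermal fibroblasts of mesenchymal origin.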

Row | Structure (SMILES) | cell number (HCC1569 [1]) | cell number (TDF [2]) | H1.0 immunofluorescence intensity (TDF [3]) | H1.0 immunofluorescence intensity (HCC1569 [4])
1 | CCCCCCCCCCCCCCCCCCCCCC(=O)O [Docosanoic acid] | 101 | 104 | 101 (inactive) | 101 (inactive)
2 | CCCc1nc(C)c2c(=O)nc(-c3cc(S(=O)(=O)N4CCN(CC)CC4)ccc3OCC)[nH]n12 [Vardenafil] | 105 | 108 | 91 (inactive) | 100 (inactive)
3 | O=C(NO)c1cccc(C(=O)NCCc2ccccc2)c1 [N1-hydroxy-N3-phenethylisophthalamide] | 105 | 88 | 90.4 (inactive) | 101 (inactive)
4 | COc1ccc2[nH]cc(CCNC(C)=O)c2c1 [Melatonin] | 101 ± 3.5 | 99.5 ± 3 | 93.4 (inactive) | 93.4 (inactive)
5 | CCCCCCCCCCCC=CCCCCCC(=O)O [7(E)-Nonadecenoic acid] | 98.7 | 104 | 96.9 (inactive) | 94.3 (inactive)
6 | CSc1nc(N)c2ncn(C3OC(COP(=O)([O-])OP(=O)([O-])OP(=O)([O-])[O-])C(O)C3O)c2n1.[Na+].[Na+].[Na+].[Na+] (configuration not stated) [2-Methylthioadenosine triphosphate tetrasodium] | 102 | 109 | 93 (inactive) | 95.7 (inactive)
7 | COc1ccc2c(c1)c(CC(=O)Nc1ccc(NC(C)=O)cc1)c(C)n2C(=O)c1ccc(Cl)cc1 [N-(4-acetamidophenyl)indomethacinamide] | 78.7 | 70.1 | 134 (active) | 149 (active)
8 | COc1cc(/C=C/C(=O)NCCn2c(C)cc3ccccc32)cc(OC)c1OC | 103 | 96.6 | 103 (inactive) | 106 (inactive)
